From PubChem BioAssay
Ba/F3 V617F tox: lowers viability of Ba/F3 cells expressing EpoR and JAK2V617F; ATP luminescence; inhibition, % at 5.6 µM; actives 1.1% (n = 220,000); AID 1446;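 active means inhibition above the campaign mean plus 3 SD over all tested compounds, cut at about 24% in these data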;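 further: cytokine-independent growth of Ba/F3 cells driven by EpoR plus mutant JAK2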
APP 5UTR inh: APP translation inhibition; SH-SY5Y APP 5'UTR-luciferase reporter, luminescence; actives 0.82% (n = 190,000); inhibition, % at 2 µM;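 active means inhibition above a set limit, derived from the sample mean plus 3 SD, cut at about 45% in these data; inconclusive means one replicate passes the limit while the other fails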
BaF3 tox: parental Ba/F3 viability inhibition as JAK2V617F counter-screen | inhibition, % at 5.6 µM | CellTiter-Glo ATP luminescence | AID 1486 | actives 1.1% (n = 220,000);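 active means inhibition above a per-campaign cutoff, the mean inhibition of all tested compounds plus 3 SD, cut at about 27% in these data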
KLF5 inh: kruppel-like factor 5 inhibition; DLD-1 KLF5 promoter-luciferase reporter, luminescence; inhibition, % at 5 µM; actives 0.23% (n = 290,000);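 active means inhibition above a per-plate limit of that plate's mean compound inhibition plus 3 SD, cut at about 60% in these data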;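 further: higher means less KLF5 promoter-driven luciferase light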
IEC-6 cytotox: IEC-6 cytotoxicity, counter-screen for KLF5 inhibitors. luminescence viability. inhibition, % at 5 µM. actives 0.78% (n = 290,000). AID 1825
aSyn UTR inh: 5' untranslated region of α-synuclein, MLPCN primary screen. actives 0.82% (n = 300,000). alpha-synuclein 5'UTR reporter, inhibitor activity. inhibition, % (tested at 7.5 µM); in the data active means inhibition above about 60%; inconclusive means no clear call, values can overlap the other calls;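 further: H4 neuroglioblastoma cells stably carrying SNCA 5'UTR luciferase fusion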
IEC-6 cytotox cf: confirmation of cytotoxic compounds in rat IEC-6 intestinal epithelial cells | shares compounds with IEC-6 cytotox | IEC-6 rat intestinal epithelial viability, luminescence | inhibition, % at 5 µM | actives 63% (n = 1,900)
Each line names hits and unclear results; the compound was inactive in the other large screens (follow-up assays come after a bar, where shown). This is a sample that favours compounds with a hit; in the whole collection about 2.2% have one here. Unless noted, no stated cut-off is given here; in the data, active means inhibition above about 22%; inactive means the rest.

C=C1C(=O)[C@@]23[C@H](O)C[C@@H]4C(C)(C)CC[C@H](O)[C@@]4(C)[C@@H]2CC[C@@H]1[C@H]3O	Ba/F3 V617F tox 98, APP 5UTR inh 84, BaF3 tox 92, IEC-6 cytotox 65 | IEC-6 cytotox cf 44
O=C(Nc1ccc2c(c1)OCO2)Nc1ccc2c(c1)OCO2	none
COc1ccc(/C=N/n2c(COc3ccccc3)n[nH]c2=S)cc1OC	none (no result: Ba/F3 V617F tox, APP 5UTR inh, BaF3 tox)
NC1=NC(=O)/C(=C\c2cc([N+](=O)[O-])ccc2Cl)S1	none
CC(C)(C)Cc1nnc(NC(=O)c2ccco2)s1	none (no result: Ba/F3 V617F tox, APP 5UTR inh, BaF3 tox)
Cc1nc(NC(=O)c2ccco2)sc1C(=O)O	IEC-6 cytotox 35 (no result: Ba/F3 V617F tox, APP 5UTR inh, BaF3 tox) | IEC-6 cytotox cf 27
O=C(Nc1cccc2ccccc12)c1ccc([N+](=O)[O-])o1	IEC-6 cytotox 96 (no result: Ba/F3 V617F tox, APP 5UTR inh, BaF3 tox) | IEC-6 cytotox cf 22
CC(=O)N(/N=C/c1ccc([N+](=O)[O-])o1)c1nc2ccccc2c(=O)n1-c1ccccc1	IEC-6 cytotox 55 (no result: APP 5UTR inh) | IEC-6 cytotox cf inactive
Cc1[nH]n2c(=O)cc(C(C)(C)C)nc2c1-c1ccccc1	IEC-6 cytotox 34 | IEC-6 cytotox cf 35
CC(C)NCC(O)Cn1c2c(c3ccccc31)CCc1c-2cnn1-c1ccccc1 (stereo unspecified)	Ba/F3 V617F tox 88, APP 5UTR inh 87, BaF3 tox 79, IEC-6 cytotox 75, aSyn UTR inh 108 | IEC-6 cytotox cf 73
CC(=O)NC1=NN(C(C)=O)C(C)(c2cccs2)S1 (stereo unspecified)	Ba/F3 V617F tox 62, BaF3 tox 62, IEC-6 cytotox 56 | IEC-6 cytotox cf 38
CCOC(=O)/C(=C\c1ccccc1)C(=O)c1cc(C(C)=O)c(Nc2ccccc2)s1	none
COc1cc(C(=O)NCCOc2cc(C)cc(C)c2)cc(OC)c1OC	IEC-6 cytotox 62 (no result: Ba/F3 V617F tox, APP 5UTR inh, BaF3 tox) | IEC-6 cytotox cf 42
CC(C)c1ccc(/C=C/C2=NNC(=O)CC2)cc1	Ba/F3 V617F tox 38, BaF3 tox 30, IEC-6 cytotox 55, aSyn UTR inh 87 | IEC-6 cytotox cf 37
O=C(CN(C(=O)c1csnn1)c1ccc(Br)cc1)NC1CCCCC1	none (no result: Ba/F3 V617F tox, APP 5UTR inh, BaF3 tox)
CCOC(=O)N1CCN(Cc2ccc(O)c3ncccc23)CC1	none
Oc1ccc(/C=N/N2CCN(C3c4ccccc4-c4ccccc43)CC2)cc1	none (no result: APP 5UTR inh)
O=c1c(Cl)c(Cl)cnn1Cc1nnc(-c2ccccc2Br)o1	APP 5UTR inh 94, IEC-6 cytotox 30 | IEC-6 cytotox cf inactive
Cc1ccc(-c2nnn(CC(=O)NC3CC4CCC3C4)n2)cc1 (stereo unspecified)	none
CN1CCN(c2ccc(NC(=O)c3ccc([N+](=O)[O-])o3)cc2Cl)CC1	IEC-6 cytotox 90, aSyn UTR inh inconclusive (no result: Ba/F3 V617F tox, APP 5UTR inh, BaF3 tox) | IEC-6 cytotox cf 29
Cc1ccc(-c2cc(C(=O)Nc3cc(C)on3)c3ccccc3n2)cc1	none
COc1ccc(-c2cc(C(=O)N3CCN(c4ccccc4)CC3)c3ccccc3n2)cc1	APP 5UTR inh 75, IEC-6 cytotox 28 | IEC-6 cytotox cf inactive
COc1ccc(/C=N\NC(=O)c2ccccc2Br)cc1COc1ccccc1	none (no result: Ba/F3 V617F tox, APP 5UTR inh, BaF3 tox)
O=C(c1ccco1)c1coc2c1cc(O)c1ccccc12	IEC-6 cytotox 25 | IEC-6 cytotox cf inactive
O=[N+]([O-])c1cc([N+](=O)[O-])c2oc(-c3ccccc3)c(Br)c2c1O	IEC-6 cytotox 29 (no result: Ba/F3 V617F tox, APP 5UTR inh, BaF3 tox) | IEC-6 cytotox cf inactive
Cc1cc(C)nc(Nc2cccc(C(F)(F)F)c2)n1	none (no result: Ba/F3 V617F tox, APP 5UTR inh, BaF3 tox)
COC(=O)C1=C(NC(=O)c2ccccc2[N+](=O)[O-])CCS1	none
FC(F)Sc1ccc(NC2=NCCCCC2)cc1	none (no result: Ba/F3 V617F tox, APP 5UTR inh, BaF3 tox)
Cc1ccccc1-c1nc(CN2CCC(C(=O)NCCCN3CC(C)CC(C)C3)CC2)c(C)o1 (stereo unspecified)	IEC-6 cytotox 60 | IEC-6 cytotox cf 53
Cn1c(-c2ccc(F)cc2)cnc1NCc1cccc(F)c1	none
COc1ccccc1-n1cnnc1SCC(=O)c1c[nH]c2ccccc12	none
O=C(c1ccc(CN2CCc3ccccc3C2)cc1)N1CCN(c2ccccc2)CC1	none
CC(C)C(=O)N1CCN(c2ccc(NC(=O)c3ccc([N+](=O)[O-])o3)cc2)CC1	Ba/F3 V617F tox 67, APP 5UTR inh 57, BaF3 tox 33, IEC-6 cytotox 24 | IEC-6 cytotox cf inactive
NS(=O)(=O)c1ccc(CNC(=O)c2cc(=O)c3cc(Cl)ccc3o2)cc1	IEC-6 cytotox 101 (no result: Ba/F3 V617F tox, APP 5UTR inh, BaF3 tox) | IEC-6 cytotox cf inactive
CCOc1cc(C(=O)NN=C2CCCC2)cc(OCC)c1OCC	IEC-6 cytotox 80 (no result: Ba/F3 V617F tox, APP 5UTR inh, BaF3 tox) | IEC-6 cytotox cf inactive
COc1ccc(OC)c(NC(=O)c2cnc3ccccn3c2=O)c1	none (no result: aSyn UTR inh)
COC(=O)C1(C)CN(S(=O)(=O)c2ccc(C)cc2)c2cc(OC)ccc2C1=O (stereo unspecified)	none
Cc1nn2cc(-c3ccccc3)nc2[nH]c1=O	none
c1ccc(CN2CCC(Nc3nc(-c4cccnc4)nc4ccccc34)CC2)cc1	IEC-6 cytotox 24 | IEC-6 cytotox cf inactive
CC(Sc1nc2ncc(Cl)cc2[nH]1)C(=O)Nc1ccc(C(N)=O)cc1 (stereo unspecified)	none (no result: Ba/F3 V617F tox, APP 5UTR inh, BaF3 tox, KLF5 inh, IEC-6 cytotox)
O=C(Nc1nc(-c2ccccn2)cs1)c1ccco1	IEC-6 cytotox 26 | IEC-6 cytotox cf 28
N/C(=N\OC(=O)c1cccc(F)c1)c1ccccn1	none (no result: Ba/F3 V617F tox, APP 5UTR inh, BaF3 tox)
N#C/C(=C\c1ccccn1)c1ccccn1	IEC-6 cytotox 28 (no result: Ba/F3 V617F tox, APP 5UTR inh, BaF3 tox) | IEC-6 cytotox cf inactive
COc1ccc(Cl)cc1S(=O)(=O)N1CCN=C1Cc1ccccc1	none (no result: Ba/F3 V617F tox, APP 5UTR inh, BaF3 tox)
CCOC(=O)Nc1ccc2nc(Sc3ccc(Cl)cc3)sc2c1	IEC-6 cytotox 38 (no result: APP 5UTR inh) | IEC-6 cytotox cf 24
O=C(NC1CCc2ccccc21)c1cc(COc2c(F)cccc2F)on1 (stereo unspecified)	none (no result: APP 5UTR inh)
Cc1cc(=O)oc2cc(NC(=O)C(C)Oc3cccc(Cl)c3)ccc12 (stereo unspecified)	none (no result: Ba/F3 V617F tox, APP 5UTR inh, BaF3 tox, KLF5 inh, IEC-6 cytotox)
Cc1ccc(S(=O)(=O)N2c3ccccc3OCC2c2ccccc2)cc1 (stereo unspecified)	none
CCN1CCCC1CNC(=O)C1CCN(Cc2nc(-c3cccc(Br)c3)oc2C)CC1 (stereo unspecified)	BaF3 tox 31, IEC-6 cytotox 49 | IEC-6 cytotox cf 99
Oc1ccc(F)c2cccnc12	none
CC1=Nc2ccccc2/C1=C/c1sc(=N)n(-c2nccs2)c1O	IEC-6 cytotox 27, aSyn UTR inh 63 | IEC-6 cytotox cf 41
CC1(C)N=C(N)N=C(N)N1c1ccccc1	Ba/F3 V617F tox 96, BaF3 tox 99, IEC-6 cytotox 40, aSyn UTR inh 99 | IEC-6 cytotox cf 52
CN1CCc2c(sc(NC(=O)c3ccc4ccccc4c3)c2C(N)=O)C1	IEC-6 cytotox 50 (no result: Ba/F3 V617F tox, APP 5UTR inh, BaF3 tox) | IEC-6 cytotox cf 26
CCN(CC)CCNc1ccc(CO)c2sc3ccccc3c(=O)c12	Ba/F3 V617F tox 66, BaF3 tox 47, IEC-6 cytotox 54 | IEC-6 cytotox cf 64
